The values below come from PubChem BioAssay (NCATS).

Records with an inconclusive call do not appear. Activity calls are given as the source filed them. Unless noted, calls come from the whole dose curve; as a rule, active = well fitted curve in the direction sought with a large enough effect; inconclusive = small, poorly fitted or top-dose-only effect, or another doubt; inactive = no such curve, though single readings can be large; an effect the other way counts as inactive or inconclusive. Bounds are passed on as bounds.

The target of assay [1] is Voltage-gated inwardly rectifying potassium channel KCNH2 (Homo sapiens) (UniProt Q12809). Nature of the assay: qHTS Assay for Small Molecule Inhibitors of the Human hERG Channel Activity (AID 588834). For activity change, negative = inhibition: top concentration of the series differs between compounds; % is set by controls: 0 for no effect and ±100 for the full control effect.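 Note: lower thallium flux fluorescence means stronger hERG block; nearly all actives have a fitted effect of over 50% in size.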 Note: potency is the fitted concentration of half-maximal effect. Summed up: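 Thallium-flux (FluxOR) read-out on FDSS: fluorescence read 10 s before and 2 min after stimulation buffer. hERG-BacMam-transduced U2OS cells, compound exposure about 10 min. AC50 by standard Hill equation.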
(In qHTS, concentration-response curves come from the screen itself.)

The target of assay [2] is Furin (Homo sapiens) (UniProt P09958). Nature of the assay: Furin counterscreen qHTS for Zika virus inhibitors (AID 1347149).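 For activity change, negative = inhibition: purified recombinant full-length human furin enzyme at 5 nM; fluorescence gain from furin cutting a BOC-RVRR-AMC peptide substrate over 15 min; top concentration of the series differs between compounds; plate controls were no-inhibitor control for no effect and no-enzyme control for full effect.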 Note: nearly all actives have a fitted effect of over 70% in size. Note: potency is the fitted concentration of half-maximal effect. Summed up:
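Counterscreen measures cleavage of 2 microM BOC-RVRR-AMC, below its ~15 microM Km, by 5 nM full-length human furin at pH 7.0 after a 15-min compound preincubation. Inhibition derives from the 15-min fluorescence increase at 37C.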
Background: Counterscreens check selectivity or assay interference.

The test system of assay [3] is Zika virus NS2B-NS3 protease (linked construct). Nature of the assay: 384 well plate NINDS Rhodamine confirmatory qHTS for Zika virus inhibitors (AID 1347164).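 For activity change, negative = inhibition: top concentration of the series differs between compounds; plate controls were no-inhibitor control for no effect and no-enzyme control for full effect.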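 Note: fluorescence from protease cleavage of Ac-LKRR-rhodamine 110 substrate; nearly all actives have a fitted effect of over 65% in size.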 Note: potency is the fitted concentration of half-maximal effect. In a few lines:
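Fluorescence read at ex 485 nm/em 538 nm, 25 min after adding 10 microM Ac-LKRR-Rd substrate at room temperature in the dark; signal normalized to no-enzyme and no-inhibitor controls. Enzyme final 5, 30 or 60 nM; compounds, ~15 min preincubation.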

A short description of assay [4]: HepG2 cells viability qHTS for Zika virus inhibitors (AID 1347168). Note: % is set by controls: 0 for no effect and ±100 for the full control effect. Summed up: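 To flag cytotoxic protease inhibitors, viability is measured by ATP-dependent luminescence (CellTiter Glo) after cells attached overnight receive compound for 24 to 48 hours in DMEM with 4% FBS.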
Assay [5] addresses Cytochrome P450 3A4 (Homo sapiens) (UniProt P08684). The experiment in a line: qHTS Assay for Inhibitors and Substrates of Cytochrome P450 3A4 (AID 884). For activity change, negative = inhibition: % is set by controls: 0 for no effect and ±100 for the full control effect. Note: nearly all actives have a fitted effect of over 50% in size. Note: potency is the fitted concentration of half-maximal effect. Summed up: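 Luminescent readout of luciferin produced by CYP3A4 (20 nM) dealkylation of Luciferin-PPXE, 25 uM (its KM). NADPH-driven reaction ran 60 min at RT after 10 min compound preincubation; data scaled to 57 uM ketoconazole as 100% inhibition.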

Assay [6] is described as follows: qHTS Assay for Lipid Storage Modulators (AID 1519; calls by dose curve; for activity change, negative = inhibition: % is set by controls: 0 for no effect and ±100 for the full control effect). As to conditions: Drosophila S3 cells, BODIPY lipid droplet/cell ratio, laser cytometry, cells loaded with oleic acid. Summed up: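 Cells seeded at 5,000 per well were treated with compounds over a concentration series and loaded with oleic acid (400 uM, as added). Lipid droplet fluorescence (488 nm excitation, 500-530 nm channel) was read by laser-scanning cytometry and normalized to 20 uM Triacsin C.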

Assay [7] has as its target Ubiquitin carboxyl-terminal hydrolase 1 (Homo sapiens) (UniProt O94782). Nature of the assay: Inhibitors of USP1/UAF1: Pilot qHTS (AID 504865).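 Note: rhodamine fluorescence freed from ubiquitin-rhodamine substrate followed over time; top concentration of the series differs between compounds; % is set by controls: 0 for no effect and ±100 for the full control effect; nearly all actives have a fitted effect of over 35% in size.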 In a few lines:
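1nM USP1/UAF1 + cpd, 15 min RT; start w/ Ub-Rho 150nM final; kinetic FL 480/540 nm, 6 reads q60 s. Buffer 50mM HEPES pH 7.8, 0.5mM EDTA, 1mM TCEP, 0.01% Tween-20, 0.1 mg/ml BSA.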

Assay [8] is described as follows: qHTS profiling for inhibitors of Plasmodium falciparum proliferation (AID 504749).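 For activity, negative = inhibition: 0% = DMSO vehicle and full inhibition = artemisinin control.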 For all read-outs here: nearly all actives have a fitted effect of over 60% in size. Note: potency is the fitted concentration of half-maximal effect. As to conditions: P. falciparum in erythrocytes, SYBR Green DNA, 72 h; for activity, negative = inhibition: at 28.7 µM (top of the series). Summed up:
(§1)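 Fluorescence of SYBR Green-bound parasite DNA, read at 485/535 nm, served as the growth measure. Infected erythrocytes were cultured with compound 72 h; artemisinin (0.29 uM) and DMSO wells defined the normalization range.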

Assay [9] has as its system 7G8. Described as above. As to conditions: P. falciparum in erythrocytes, SYBR Green DNA, 72 h; series mostly up to 28.7 µM. Summed up:
as §1

Assay [10] has as its system ATS95. The description is as above. As to conditions: P. falciparum in erythrocytes, SYBR Green DNA, 72 h; series mostly up to 28.7 µM. Summed up: as §1
Assay [11] relates to CP237. Described as above. As to conditions: P. falciparum in erythrocytes, SYBR Green DNA, 72 h; series mostly up to 28.7 µM. In a few lines:
as §1

Assay [12] concerns CP291. The description is as above. As to conditions: P. falciparum in erythrocytes, SYBR Green DNA, 72 h; series mostly up to 28.7 µM. In a few lines: as §1
Assay [13] relates to Dd2. The description is as above. The settings on record: P. falciparum in erythrocytes, SYBR Green DNA, 72 h; series mostly up to 28.7 µM. In a few lines:
as §1

Assay [14] has as its system FAB9. The assay is described as above. The settings on record: P. falciparum in erythrocytes, SYBR Green DNA, 72 h; series mostly up to 28.7 µM. Summed up:
as §1

In assay [15] the test system is GB4. The description is as above. As to conditions: P. falciparum in erythrocytes, SYBR Green DNA, 72 h; series mostly up to 28.7 µM. In a few lines:
as §1

The test system of assay [16] is SC27B. The description is as above. As to conditions: P. falciparum in erythrocytes, SYBR Green DNA, 72 h; series mostly up to 28.7 µM. Summed up: as §1
Assay [17] deals with N-terminal Xaa-Pro-Lys N-methyltransferase 1 (Homo sapiens) (UniProt Q9BV86). The experiment in a line: Confirmatory qHTS for Inhibitors of N-terminal methyltransferase 1 (NTMT1): MTaseGlo Assay (AID 1645874).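 For activity change, negative = inhibition: luminescence from SAH made as NTMT1 methylates SPKRIA peptide using SAM; 0% = DMSO control and -100% = no-enzyme control.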 Note: nearly all actives have a fitted effect of over 65% in size. Note: potency is the fitted concentration of half-maximal effect. Summed up: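 Inhibition was derived from luminescence after SAH-to-ATP conversion, scaled between no-enzyme and DMSO wells, then fitted by 4-parameter Hill. Conditions: 125 nM NTMT1, 100 uM SAM, 1 uM SPKRIA, 30 min RT.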

In assay [18] the target is Glucocorticoid receptor (Homo sapiens) (UniProt P04150). Nature of the assay: GR-GFP Redistribution (AID 450;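 active = compounds whose dose series gives a full or clear partial fitted curve of increased nuclear translocation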; note: potency is the fitted concentration of half-maximal effect). As to conditions: U2OS GR-GFP nuclear translocation, laser cytometry, 2 h.
Assay [19] shares this target. The experiment in a line: GR-EFC Redistribution (AID 451; calls by dose curve; note: potency is the fitted concentration of half-maximal effect). The settings on record: CHO-K1 GR-EFC translocation, beta-gal luminescence, 2 h. Summed up: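 CHO-K1 cells stably expressing nuclear-localized β-gal enzyme acceptor and GR fused C-terminally to the enzyme donor fragment; ligand-driven nuclear translocation restores β-gal by complementation. Compounds titrated up to 46 uM final, 2 h at 37 °C; luminescence read.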

Assay [20] concerns the target Cytochrome P450 3A4 (Homo sapiens) (UniProt P08684). Nature of the assay: qHTS Assay for Activators of Cytochrome P450 3A4 (AID 885). Note: nearly all actives have a fitted effect of over 65% in size. In a few lines: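 Human CYP3A4 dealkylates Luciferin-PPXE to luciferin, which luciferase detection converts to light. Substrate was at its KM (25uM), buffer 200mM KPO4, reaction 60 min at RT.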

Furin (Homo sapiens), sequence (P09958 whole entry, looked up): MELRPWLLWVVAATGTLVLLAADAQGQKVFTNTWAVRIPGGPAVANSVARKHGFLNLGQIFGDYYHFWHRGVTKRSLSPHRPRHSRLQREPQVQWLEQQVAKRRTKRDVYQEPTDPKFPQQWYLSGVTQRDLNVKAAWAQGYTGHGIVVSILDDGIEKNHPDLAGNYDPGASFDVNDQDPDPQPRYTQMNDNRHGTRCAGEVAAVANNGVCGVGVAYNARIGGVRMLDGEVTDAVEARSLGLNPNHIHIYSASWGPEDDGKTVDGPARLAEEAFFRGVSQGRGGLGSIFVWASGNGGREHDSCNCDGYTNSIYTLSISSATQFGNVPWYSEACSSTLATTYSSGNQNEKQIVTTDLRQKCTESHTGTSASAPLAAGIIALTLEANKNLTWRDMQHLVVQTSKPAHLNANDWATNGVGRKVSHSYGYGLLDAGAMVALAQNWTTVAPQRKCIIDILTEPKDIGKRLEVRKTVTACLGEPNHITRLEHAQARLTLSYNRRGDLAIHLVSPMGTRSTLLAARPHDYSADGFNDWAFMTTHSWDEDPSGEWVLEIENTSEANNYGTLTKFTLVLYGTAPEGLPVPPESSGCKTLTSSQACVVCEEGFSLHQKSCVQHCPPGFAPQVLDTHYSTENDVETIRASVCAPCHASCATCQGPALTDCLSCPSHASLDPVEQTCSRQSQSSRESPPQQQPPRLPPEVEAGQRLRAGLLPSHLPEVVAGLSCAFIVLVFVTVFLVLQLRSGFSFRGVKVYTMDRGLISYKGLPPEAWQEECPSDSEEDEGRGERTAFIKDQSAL
Glucocorticoid receptor (Homo sapiens), sequence (P04150 whole entry, looked up, the tested form may be a part): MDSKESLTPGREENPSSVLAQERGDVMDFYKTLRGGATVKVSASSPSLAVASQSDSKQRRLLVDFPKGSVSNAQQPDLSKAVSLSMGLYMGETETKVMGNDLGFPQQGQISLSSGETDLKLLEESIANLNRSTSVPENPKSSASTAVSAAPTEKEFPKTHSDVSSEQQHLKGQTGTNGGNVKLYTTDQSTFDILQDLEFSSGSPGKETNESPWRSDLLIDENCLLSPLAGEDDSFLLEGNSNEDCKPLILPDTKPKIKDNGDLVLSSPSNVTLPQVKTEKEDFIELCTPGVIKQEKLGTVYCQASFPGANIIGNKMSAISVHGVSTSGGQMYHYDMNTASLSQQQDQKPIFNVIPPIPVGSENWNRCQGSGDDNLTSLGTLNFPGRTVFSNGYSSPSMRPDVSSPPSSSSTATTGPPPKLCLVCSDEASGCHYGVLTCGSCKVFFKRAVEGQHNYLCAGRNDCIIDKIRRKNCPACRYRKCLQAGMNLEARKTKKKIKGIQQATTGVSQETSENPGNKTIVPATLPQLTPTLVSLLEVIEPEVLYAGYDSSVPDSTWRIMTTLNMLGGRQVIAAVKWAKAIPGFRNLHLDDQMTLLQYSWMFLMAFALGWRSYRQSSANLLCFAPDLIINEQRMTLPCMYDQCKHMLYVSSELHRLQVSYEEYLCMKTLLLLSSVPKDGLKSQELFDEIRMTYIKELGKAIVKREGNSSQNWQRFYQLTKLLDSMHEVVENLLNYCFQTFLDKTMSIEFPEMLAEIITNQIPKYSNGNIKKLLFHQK
Ubiquitin carboxyl-terminal hydrolase 1 (Homo sapiens), sequence (O94782 whole entry, looked up): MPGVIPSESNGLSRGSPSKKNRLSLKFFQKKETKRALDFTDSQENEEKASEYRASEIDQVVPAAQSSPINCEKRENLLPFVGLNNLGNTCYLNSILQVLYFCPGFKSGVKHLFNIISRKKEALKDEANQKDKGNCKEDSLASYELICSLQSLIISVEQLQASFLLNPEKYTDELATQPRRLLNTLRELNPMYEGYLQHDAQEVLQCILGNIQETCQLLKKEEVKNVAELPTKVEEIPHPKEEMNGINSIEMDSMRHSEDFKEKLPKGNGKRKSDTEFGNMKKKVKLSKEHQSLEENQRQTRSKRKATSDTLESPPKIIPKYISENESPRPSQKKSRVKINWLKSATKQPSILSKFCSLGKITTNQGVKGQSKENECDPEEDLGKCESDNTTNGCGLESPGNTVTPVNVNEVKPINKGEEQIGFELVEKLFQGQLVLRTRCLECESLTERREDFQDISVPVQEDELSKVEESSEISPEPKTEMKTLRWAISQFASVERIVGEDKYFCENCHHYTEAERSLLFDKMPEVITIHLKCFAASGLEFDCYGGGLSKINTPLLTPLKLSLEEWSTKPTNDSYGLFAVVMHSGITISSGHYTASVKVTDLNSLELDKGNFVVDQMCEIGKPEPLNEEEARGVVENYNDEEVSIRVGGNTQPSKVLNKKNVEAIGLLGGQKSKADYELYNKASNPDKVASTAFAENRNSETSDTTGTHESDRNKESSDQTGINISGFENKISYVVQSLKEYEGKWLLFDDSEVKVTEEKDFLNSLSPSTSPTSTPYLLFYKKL
Cytochrome P450 3A4 (Homo sapiens), sequence (P08684 whole entry, looked up): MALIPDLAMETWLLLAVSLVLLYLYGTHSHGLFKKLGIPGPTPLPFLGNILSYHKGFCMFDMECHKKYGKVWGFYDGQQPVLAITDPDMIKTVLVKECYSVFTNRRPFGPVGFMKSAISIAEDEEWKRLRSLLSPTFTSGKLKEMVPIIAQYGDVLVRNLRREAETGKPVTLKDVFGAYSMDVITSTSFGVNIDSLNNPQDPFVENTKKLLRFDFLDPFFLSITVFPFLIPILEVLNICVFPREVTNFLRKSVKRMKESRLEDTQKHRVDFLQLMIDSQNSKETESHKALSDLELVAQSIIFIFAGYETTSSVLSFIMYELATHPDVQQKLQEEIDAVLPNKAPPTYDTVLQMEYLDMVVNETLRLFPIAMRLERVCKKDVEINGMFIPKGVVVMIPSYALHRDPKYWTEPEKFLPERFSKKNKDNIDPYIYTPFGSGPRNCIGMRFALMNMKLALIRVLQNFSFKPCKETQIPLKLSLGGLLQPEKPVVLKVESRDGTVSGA
N-terminal Xaa-Pro-Lys N-methyltransferase 1 (Homo sapiens), sequence (Q9BV86 whole entry, looked up): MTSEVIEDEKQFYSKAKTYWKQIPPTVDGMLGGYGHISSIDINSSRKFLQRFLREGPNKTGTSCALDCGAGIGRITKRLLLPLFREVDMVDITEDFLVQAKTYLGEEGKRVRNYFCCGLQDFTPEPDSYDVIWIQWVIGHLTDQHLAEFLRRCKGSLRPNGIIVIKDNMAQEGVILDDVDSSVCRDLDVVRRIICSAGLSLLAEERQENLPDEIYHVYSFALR
Voltage-gated inwardly rectifying potassium channel KCNH2 (Homo sapiens), sequence (Q12809 whole entry, looked up): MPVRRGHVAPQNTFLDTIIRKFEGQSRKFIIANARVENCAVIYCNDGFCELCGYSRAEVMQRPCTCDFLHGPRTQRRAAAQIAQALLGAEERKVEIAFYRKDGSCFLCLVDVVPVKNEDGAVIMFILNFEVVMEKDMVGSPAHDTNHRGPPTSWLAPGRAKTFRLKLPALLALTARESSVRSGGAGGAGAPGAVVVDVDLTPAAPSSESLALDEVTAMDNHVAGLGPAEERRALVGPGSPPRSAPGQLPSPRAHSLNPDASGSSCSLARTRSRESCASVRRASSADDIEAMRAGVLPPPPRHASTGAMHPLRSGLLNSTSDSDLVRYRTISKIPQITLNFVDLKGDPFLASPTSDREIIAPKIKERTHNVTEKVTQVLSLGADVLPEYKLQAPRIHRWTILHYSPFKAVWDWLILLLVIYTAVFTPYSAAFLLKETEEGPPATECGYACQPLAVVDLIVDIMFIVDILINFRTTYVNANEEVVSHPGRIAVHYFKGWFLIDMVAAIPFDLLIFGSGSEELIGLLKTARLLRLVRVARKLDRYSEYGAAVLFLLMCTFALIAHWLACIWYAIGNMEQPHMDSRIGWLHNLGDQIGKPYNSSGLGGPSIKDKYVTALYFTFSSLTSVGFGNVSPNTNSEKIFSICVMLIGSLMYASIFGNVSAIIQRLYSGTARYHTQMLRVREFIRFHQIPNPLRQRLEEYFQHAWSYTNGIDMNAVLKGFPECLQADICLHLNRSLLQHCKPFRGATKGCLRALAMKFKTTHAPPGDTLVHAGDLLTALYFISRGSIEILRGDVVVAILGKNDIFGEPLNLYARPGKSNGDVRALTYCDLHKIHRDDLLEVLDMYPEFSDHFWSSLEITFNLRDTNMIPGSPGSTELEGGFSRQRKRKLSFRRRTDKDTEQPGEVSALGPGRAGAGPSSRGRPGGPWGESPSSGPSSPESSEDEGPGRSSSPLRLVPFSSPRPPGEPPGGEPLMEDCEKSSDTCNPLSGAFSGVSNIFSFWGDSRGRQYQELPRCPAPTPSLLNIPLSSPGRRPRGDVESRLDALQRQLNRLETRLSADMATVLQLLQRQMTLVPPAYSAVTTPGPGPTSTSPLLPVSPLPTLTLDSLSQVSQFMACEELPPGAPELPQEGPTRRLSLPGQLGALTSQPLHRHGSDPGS

As to `CC[C@H](C)[C@H]1O[C@]2(CC[C@@H]1C)C[C@@H]1C[C@@H](C/C=C(\C)[C@@H](O[C@H]3C[C@H](OC)[C@@H](O[C@H]4C[C@H](OC)[C@@H](O)[C@H](C)O4)[C@H](C)O3)[C@@H](C)/C=C/C=C3\CO[C@@H]4[C@H](O)C(C)=C[C@@H](C(=O)O1)[C@]34O)O2`, the Potency result in assay [1], in assay [2], in [3] and in [4] was “inactive” each time.

`CCCCC(=O)N(Cc1ccc(-c2ccccc2-c2nn[nH]n2)cc1)C(C(=O)O)C(C)C` (centres undefined): the Potency entry in assay [5], in [7], in assay [10], in [11], in [12] and in assay [13] was “inactive” throughout. In addition, the Potency entry in assay [14] and in [16] was “inactive” in each case. Moreover, the activity change, negative = inhibition in assay [6] (at 57.5 µM (top of the series)) is -6.27% (inactive). For the same compound, the figures for the max response in assay [6] (measured here: cell count channel max response) and in assay [6] (measured here: lipid channel max response) were 7.79% and 4.86%, respectively. In addition, the activity, negative = inhibition is 9.14% (inactive) in assay [8] (parasite line A) and 6.89% (inactive) in [8] (parasite line B). Besides, the values for the Potency in [9] and in assay [15] were 11.2 µM (active) and 13.5 µM (active), respectively.

With `CN(Cc1ccc(C(=O)O)cc1)c1ccc(OCc2c(-c3c(Cl)cccc3Cl)noc2C2CC2)nc1C(F)(F)F`, the Potency was 9.61 µM (active) in assay [2] and 6.31 µM (active) in [3]. Further, in assay [4], the Potency result is “inactive”.

As for `O=C(CC1NCCC[C@H]1O)Cn1cnc2cc(Br)c(Cl)cc2c1=O` (some centres undefined), the Potency in assay [8] (parasite line A) is 2 µM (active); in [8] (parasite line B) it was 3.55 µM (active); in [9], 1 µM (active); in [10], 2 µM (active); in [11] it was 3.55 µM (active); in assay [12] it was 2.69 µM (active). In addition, the Potency in assay [13] was 0.708 µM (active); in assay [14], 1 µM (active); in assay [15] it was 1.9 µM (active); in [16], 11.2 µM (active).

On to `Fc1ccccc1CNCc1ccc(-c2ccnc3[nH]ccc23)cc1`, for which the Potency entry in assay [17] is “inactive”.

Consider `Clc1ccccc1CNCC1CCC(CNCc2ccccc2Cl)CC1` (centres undefined), for which the Potency in assay [18] and in assay [19] was > 46 µM (inactive) in each case.

As to `O=C(O)c1ccc(O)c2ncc(N3CCCN(CCc4cccc5ccccc45)CC3)cc12`, the values for the Potency in assay [2] and in assay [3] were 49.4 µM (active) and 3.55 µM (active), respectively. Moreover, the Potency result in [4] is “inactive”.

For the compound `Cc1nc2c(O)cccc2c(=O)[nH]1`, the Potency in assay [18] and in assay [19] was > 46 µM (inactive) each time. Further, the Potency entry in [7] is “inactive”.

Regarding `CS(=O)(=O)CCNCc1nc(-c2ccc3ncnc(Nc4ccc(OCc5cccc(F)c5)c(Cl)c4)c3c2)cs1`, the Potency in assay [5] was 2.51 µM (active). For the same compound, the Potency result in assay [20] is “inactive”.

In the case of `CN1CCN(CCC=C2c3ccccc3Sc3ccc(S(=O)(=O)N(C)C)cc32)CC1`, the Potency result in assay [7] and in assay [14] was “inactive” in each case. Moreover, the Potency was 10 µM (active) in assay [1]; 5.01 µM (active) in assay [9]; 11.2 µM (active) in assay [10]; 11.2 µM (active) in assay [11]; 15.1 µM (active) in assay [12]; 12.6 µM (active) in [13]. In addition, the Potency in assay [15] is 13.5 µM (active); in [16], 11.2 µM (active).

Take `CC(C)=CCC/C(C)=C/CC/C(C)=C/CSc1ccccc1C(=O)O`: the results for the Potency in assay [18], in assay [19] and in assay [17] were > 46 µM (inactive), > 46 µM (inactive) and 39.8 µM (active), respectively. Also, the Potency entry in assay [20] and in assay [1] was “inactive” each time.

In the case of `Cn1cc(C2=C(c3cn(CCCSC(=N)N)c4ccccc34)C(=O)NC2=O)c2ccccc21`, the Potency in [17] was 6.02 µM (active).

Regarding `Nc1ncnc2c1c(I)cn2C1OC(CO)C(O)C1O` (centres undefined), the Potency entry in assay [5] and in [7] was “inactive” throughout. Moreover, the Potency in [17] is 0.851 µM (active).

`COc1cc(/C=C(\C#N)C(N)=O)cc(CSc2nc3ccccc3s2)c1O`: the Potency in [19] is > 46 µM (inactive); in assay [5], 3.98 µM (active). For the same compound, the Potency entry in assay [20] is “inactive”.

Consider `C=C1C(=O)O[C@H]2[C@H]1CC/C(C)=C\CC[C@@]1(C)O[C@@H]21`, for which the Potency entry in assay [1] was “inactive”.

Regarding `CCOC(=O)CCC(=O)O[C@H]1[C@H](O[C@@H]2[C@@H](C)[C@H](O[C@H]3C[C@@](C)(OC)[C@@H](O)[C@H](C)O3)[C@@H](C)C(=O)O[C@H](CC)[C@@](C)(O)[C@H](O)[C@@H](C)C(=O)[C@H](C)C[C@@]2(C)O)O[C@H](C)C[C@@H]1N(C)C`, the Potency in assay [18] was > 20.6 µM (inactive).

For `C=CC(=O)c1ccc2ccccc2c1`, the Potency in assay [5] is 25.1 µM (active). The Potency result in [20] was “inactive”.
